Assay results reported in the supplement of paper PMC3334620.
In all, about 33,000 sequences were measured (“E-score (-0.5 to 0.5)”: median about -0.01, highest 2% from about 0.26 on). This is one part of a sample in which the highest values are shown more often than they occur.

What follows are sequences tested against Ste12 (UniProt P13574) (assay: PBM E-score (8-mer binding enrichment) (E-score (-0.5 to 0.5)); higher = stronger / more preferred TF binding). Conditions: protein concentration: 200 nM; construct: GST-DNA-binding domain.
Outline: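 GST-tagged yeast TFs (full-length or DNA-binding domain) were made by PURExpress in vitro transcription/translation and applied at about 100-200 nM to universal all-10-mer Agilent arrays. The arrays were made double-stranded by primer extension, on fresh or once-stripped slides. Bound protein was detected with fluorescent anti-GST, and scans were normalised with masliner. Each ungapped eight-base word, pooled with its reverse complement, received an E-score (modified Wilcoxon-Mann-Whitney statistic) from the Universal PBM Analysis Suite.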

Sequence of UniProt P13574 (P13574 whole entry, the tested form may be a part): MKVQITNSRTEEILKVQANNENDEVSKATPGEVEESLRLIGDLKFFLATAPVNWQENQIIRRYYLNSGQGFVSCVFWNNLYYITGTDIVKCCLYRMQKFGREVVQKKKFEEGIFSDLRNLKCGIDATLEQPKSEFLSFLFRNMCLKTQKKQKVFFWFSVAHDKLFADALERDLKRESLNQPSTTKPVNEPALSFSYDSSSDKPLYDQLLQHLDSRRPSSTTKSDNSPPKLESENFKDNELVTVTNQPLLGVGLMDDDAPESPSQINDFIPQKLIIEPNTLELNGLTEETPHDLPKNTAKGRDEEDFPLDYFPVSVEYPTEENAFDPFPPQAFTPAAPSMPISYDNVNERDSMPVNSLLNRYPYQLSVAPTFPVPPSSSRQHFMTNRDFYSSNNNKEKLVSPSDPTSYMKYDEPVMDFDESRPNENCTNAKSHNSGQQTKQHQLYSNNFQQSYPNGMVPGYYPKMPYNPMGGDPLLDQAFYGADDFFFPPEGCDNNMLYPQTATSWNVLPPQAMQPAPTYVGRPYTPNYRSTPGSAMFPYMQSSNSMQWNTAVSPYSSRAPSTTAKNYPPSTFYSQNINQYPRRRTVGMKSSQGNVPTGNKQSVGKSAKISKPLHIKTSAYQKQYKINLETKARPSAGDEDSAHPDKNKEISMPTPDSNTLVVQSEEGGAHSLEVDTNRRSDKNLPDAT

Sequence	PBM E-score
GTGTACAC	-0.224
CGACCGTC	-0.173
ACAGCTCG	-0.157
CCGTTGAA	0.0239
CACTCCAG	-0.019
AGTAATAG	0.0705
GCTTTTTA	0.271
CTTTCGAA	0.0433
GAAGGCTC	-0.209
ATTTCAAG	0.0717
AACCACTA	-0.00019
CGTTAAAA	-0.00084
CCCCACCG	0.137
CAAAAATA	0.346
AGCTAGCT	-0.0845
GCGACCCC	0.0725
GCCTTCCC	-0.0772
CACTCGCC	-0.0182
AGCGCTAG	-0.0146
CCGCCCGG	-0.0452
GCTTTCAC	0.0706
TTATGAAA	0.431
AAAACACC	0.213
GTGGAGGA	-0.0464
CTTAAAAC	0.352
TCCTAAGA	-0.00559

Sequence	PBM E-score
AACGTTTA	0.00807
AATAAAAA	0.229
GGCTTAGA	-0.0335
ATTACAAA	0.165
GGCCCGAC	0.15
AACGATCG	0.0136
CGCTCTGA	0.0576
ATCTCTCG	-0.0464
AGATTAGA	0.00999
ACTCTCCG	-0.0208
GATGAACC	0.062
ACCTCATC	-0.0717
GGTTACTA	0.0972
GATTTCAC	0.111
AATAGGGT	0.148
CTCTCCTC	-0.168
AGTTTTAT	0.275
ACGTTTTG	0.222
CTACGCTC	-0.00605
ATCCCCGC	0.249
TCTTTTAA	0.142
CGCGGCGA	0.126
CCCTAACG	-0.00496
TGTTTGAA	0.378
ACCATCGC	0.0245
CATTGAAA	0.247

Sequence	PBM E-score
ATCCAAGA	0.136
CTCGCACA	0.127
CTTTTAAA	0.255
GTAACAAA	0.312
ACGGAGGC	-0.187
GAGTTGGA	0.0912
CGGTGAAA	0.245
GTGAGACA	0.256
GCAATCAA	0.0398
AATTTTTC	0.181
AATATCAA	0.283
CCAAAAAA	0.251
GGAAACAC	0.225
ACCAAAAC	0.235
AACAACTA	-0.00598
ATAGCAAA	0.0867
CCTCCCCA	0.329
AGTGCGGA	0.0511
ATTTGCTA	0.0107
ATTATTTG	0.106
GGGATAAC	-0.0162
AGTTTTAC	0.143
ACCATAAG	-0.16
TCTTACAA	0.0356
AAAAAATA	0.267
GAAACGTC	0.303

Sequence	PBM E-score
ACATGAAC	0.0476
TTCATAAA	0.324
CATAAAAA	0.175
CGAAACAC	0.348
GATTTCGC	0.2
AAACAACA	0.287
GTTCACCA	-0.0697
ACTTTAAG	0.225
CATGGAAA	0.098
AAACATGA	0.321
GATAAACA	0.096
ATAAACTG	0.302
AATCAGAG	0.0937
GGATTGCA	0.117
ATAAATGA	0.189
AATAAGAG	0.0566
AAAGTTGA	0.111
CGTTCTCA	0.0637
AAAGTCAA	0.189
CAATCATC	-0.0782
ACGCCAGT	-0.084
AATATCAC	0.107
GGTTTACA	-0.0303
GCCGCCCA	0.0226
ATAGTCTC	0.132
GATGGAAA	0.0433

Sequence	PBM E-score
GTGTGAGA	0.0959
TGCGTCAA	0.0654
ACCCCTGA	0.128
ATTAATAG	0.283
GTTTCGGA	0.334
ACGCTGCG	-0.0283
AATGGGAT	-0.185
ATCCCCTG	-0.157
AGCCAGAC	-0.132
TTCAAAAA	0.298
ATTTAGGA	-0.039
GAAACACC	0.311
CGTATCAA	0.088
AGCTGATG	0.129
AAATGCAC	-0.00999
CAATGATA	0.074
CAAACTAC	0.0311
ATCAGGGG	-0.128
ACCGATGC	-0.0639
AAATATTC	0.14
GTTTTTCA	0.217
CACATAGA	-0.0651
AAAAACCG	0.178
CTTCAAAA	0.191
AAAAGAAC	0.126
CAAACAAA	0.149

Sequence	PBM E-score
CGTTTGAG	0.111
TAGAGAAA	0.0197
CCCGCCCA	0.332
GTGGGGTA	0.302
AGTAGGAG	-0.119
CCTGCAGG	-0.16
CATAAAAC	0.28
ATGTGAAA	0.202
GGTTTTCA	0.311
CGAATACA	0.0383
ACAGAATG	0.0528
CTCTGAAG	-0.104
GGCCCGCC	0.0329
CCCGCCCG	0.233
TTAACAAA	0.246
CACCCTGA	-0.00848
ATTCCCTG	0.0875
ATCTCTTA	0.197
CTCCAAAA	0.183
CCGTTTCC	0.139
ATGAGTTA	-0.0873
CCATATCC	0.0086
CATCCCAA	0.0892
AAGGTTTC	0.148
GATTATTA	0.196
TTATTAAA	0.321

Sequence	PBM E-score
CACACCAG	0.0883
AAAAGAAT	0.266
ACTGTGAT	-0.0243
CGTGGTAA	-0.0665
CCCCGGGG	-0.186
AATGTAAA	0.269
ACCCACCC	0.314
CGCTAACC	-0.0284
ACGTTTAG	-0.156
ACGTCAAA	0.0313
GACAGCCC	-0.085
CGCGCGCC	0.157
AATGATAT	0.113
CCGGCTCC	-0.0246
CCTGTCGA	-0.122
GTTTTGAA	0.189
AAGTGCAA	-0.0141
CCAGCTCA	-0.194
AAAAGTGA	0.267
AGCGCTAT	0.0744
AACAGGGC	0.0987
ACTATAAA	0.241
GTATCGTA	0.0508
ATTAAACC	0.156
GACAAACA	0.0473
GAAACAAC	0.334

Sequence	PBM E-score
CATTTTTA	0.0631
ATAAGCCC	-0.0186
AATATATG	0.143
AGGTTTCA	0.451
CACCGCCA	0.0129
ATAATTTG	0.212
ATACATAA	0.21
AGTTGACG	0.019
CTTATTAC	0.0999
ATTCCTAG	0.0776
AAAATTAT	0.337
ATATTAGA	0.0159
AAGATGAA	0.18
GCCCCGCA	-0.112
TGTTTCAA	0.484
AATCAACA	0.29
ATTTTTTA	0.331
ACCATACG	-0.0611
AGAACTGG	-0.0181
AACTATTA	0.0788
TTGTAAAA	0.315
AGCATAAC	-0.00864
ACAAAACC	0.171
CCCATACG	-0.123
ATTTTTCG	0.294
AACACTGG	-0.00819

Sequence	PBM E-score
CATGAAAA	0.237
GTGTATTA	0.25
CAAAATTG	0.0598
AGATCCCG	0.0252
TACAAATA	0.218
ACCAACAA	0.269
CACTTTGA	-0.032
CTTCGAAA	0.132
CTGAACGA	-0.167
AAGTTTCA	0.437
CCATGAAA	0.252
GGGTGAAA	0.315
CAATATAA	0.316
CTGTTTAC	0.0415
CAAGTCGC	-0.3
AGCTTGAA	-0.0125
AATATGAA	0.269
AGGGTGGC	-0.0324
AATGATAA	0.263
